Broadly, the inhibition is the relative decrease from the control value, in per cent.

The assay deals with PEG-3 (UniProt Q6IN02). In words: inhibition of PEG-3 promoter-driven reporter – cell-based, HeLa, luciferase, CREF/GAPDH counter-screen panel, dose response (AID 624167). The note with it: CREF/GAPDH counter-screens; HeLa PEG-Prom luciferase reporter, overnight, run 1, dose range 1, at 100 µM (top of the series) unless noted. A general note: Counterscreens check selectivity or assay interference.
Chain of PEG-3 (Q6IN02 whole entry, looked up): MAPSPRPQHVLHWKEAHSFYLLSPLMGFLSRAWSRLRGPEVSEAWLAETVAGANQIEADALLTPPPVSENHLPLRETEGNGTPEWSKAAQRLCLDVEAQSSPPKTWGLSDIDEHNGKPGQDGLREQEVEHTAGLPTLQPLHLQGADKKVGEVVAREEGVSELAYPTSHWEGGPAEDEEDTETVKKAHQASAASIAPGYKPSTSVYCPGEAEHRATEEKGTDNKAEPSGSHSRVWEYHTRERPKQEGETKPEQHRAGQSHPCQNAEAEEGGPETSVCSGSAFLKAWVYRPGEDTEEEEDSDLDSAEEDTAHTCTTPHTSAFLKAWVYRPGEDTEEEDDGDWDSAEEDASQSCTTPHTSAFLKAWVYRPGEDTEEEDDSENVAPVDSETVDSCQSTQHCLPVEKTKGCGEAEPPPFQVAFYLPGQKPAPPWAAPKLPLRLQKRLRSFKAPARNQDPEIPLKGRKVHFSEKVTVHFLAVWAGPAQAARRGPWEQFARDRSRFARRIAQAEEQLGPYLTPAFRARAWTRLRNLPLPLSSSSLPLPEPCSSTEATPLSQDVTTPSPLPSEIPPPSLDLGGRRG
In the case of `Cc1nn(-c2ccccc2)c2c1C(c1ccc([N+](=O)[O-])cc1)N1C(=N2)C(=O)Nc2ccccc21` (stereo unspecified), the inhibition turned out to be 10.2%. With `CN1CCC(NC(=O)c2cc(-c3cccc(Br)c3)nc3ccccc23)CC1` the figure was 100%. Take `COc1ccc(-c2sc3ccccc3c2-c2ccc(OCCN3CCCCC3)cc2)cc1`: the inhibition was determined as 99.5%. With `COc1ccc(C2c3ccc4ccccc4c3Oc3ncn(CCO)c(=N)c32)cc1OC` (stereo unspecified) the figure was 99.1%; with `OC1(c2ccc(Cl)c(Cl)c2)C[n+]2ccccc2N1Cc1ccccc1` (stereo unspecified), 95%; with `CCCCNc1nc(=S)n(-c2ccccc2)c(C)c1C(C)=O`, 98%. With `c1ccc(CN=C(NCc2ccccc2)NCc2ccccc2)cc1` the figure was 99.7%; with `COc1cc(/C=C/[N+](=O)[O-])ccc1OC(=O)/C=C/c1ccc(F)cc1`, -70.5%. With `CCCCN(C)C(=O)c1ccc(Nc2nc(C(N)CCc3ccccc3)cs2)nc1` (stereo unspecified) the figure was 98.6%. For the compound `CCN(Cc1ccccc1)S(=O)(=O)c1ccc(C(=O)N(CCCN(C)C)c2nc3cc4c(cc3s2)OCCO4)cc1`, the inhibition was 99.4%. Take `Cc1ccc(C(=O)N(CCCN(C)C)c2nc3ccc(Cl)cc3s2)cc1C`: the inhibition was found to be 99.5%. With `COc1cccc(NC(=O)CN(C)C(=O)c2cc(-c3ccc(F)cc3)nc3ccccc23)c1` the figure was 102%. With `c1cncc(-c2nc(NCC3COc4ccccc4O3)c3ccccc3n2)c1` (stereo unspecified) the figure was 101%; with `Cn1c(=O)c(C(=O)CCl)c(N)n(Cc2ccccc2)c1=O`, 102%. With `COc1cc(CNCCN2CCOCC2)ccc1OCc1ccc(Cl)cc1Cl` the figure was 102%; with `COc1ccc(CCn2c(=N)c(C(=O)NC3CCCC3)cc3c(=O)n4cccc(C)c4nc32)cc1`, 44.4%.

For the origin of these results see PubChem BioAssay.
